Results from PubChem BioAssay AID2284378 (EPA ToxCast).
Records with an inconclusive call do not appear. The source made the active and inactive calls. The calls were made as follows: active = hit-call score of the fitted dose curve at least 0.9, where 1 is the maximum; inconclusive = response in the unintended direction; inactive = score below 0.9.

Test system: frog Retinoid X Receptor beta (RXRb), gene 394278
Assay: ATG_frRXRb_EcoTox2: Attagene TRANS-FACTORIAL EcoTox-2 HepG2 Assay for frog Retinoid X Receptor beta (RXRb)
Description: ATG_EcoTox2 is a cell-based, multiplexed assay created by modifying the existing Attagene TRANS-FACTORIAL system to include a panel of nuclear receptors from some or all the following species: human (Homo sapiens), african clawed frog (Xenopus laevis), rainbow trout (Oncorhynchus mykiss), japanese medaka (Oryzias latipes), and zebrafish (Danio rerio). The ECOTOX2-FACTORIAL format uses HepG2, a human liver cell line, with measurements taken at 24 hours after chemical dosing in a 24-well plate. ATG_frRXRb_EcoTox2 is one of 29 assay components calculated in the ATG_EcoTox2 assay. It is designed to make measurements of mRNA induction, a form of inducible reporter, as detected with fluorescence intensity signals by Reverse transcription polymerase chain reaction (RT-PCR) and Capillary electrophoresis technology.The assay endpoint ATG_frRXRb_EcoTox2 was analyzed in the positive analysis fitting direction relative to DMSO as the negative control and baseline of activity. Using a type of inducible reporter, measures of mRNA for gain-of-signal activity can be used to understand the reporter gene at the transcription factor-level as they relate to the gene RXRb. Furthermore, this assay endpoint can be referred to as a primary readout, because this assay has produced multiple assay endpoints where this one serves a reporter gene function. […]
Human liver HepG2 cells are transiently transfected with multiple reporter transcription units (MRTUs) in 6-well plates using FuGene 6 reagent (Roche; 3 ml FuGene/1 mg DNA). […] A major difference between the CIS and TRANS system is that in CIS activities of endogenous TFs are measured, whereas the TRANS assay evaluates changes in activities of exogenous, chimeric NR-Gal4 proteins. […] The fragments were purified using Qiaquick PCR columns (Qiagen), analyzed on an ABI 3130xL genetic analyzer (Applied Biosystems) with peak positions identified by using a set of X-rhodamine (ROX)-labeled MapMarker1000 molecular weight standards (BioVentures). […]

Structure (SMILES) | AC50
[Cl][Sn]([c]1ccccc1)([c]1ccccc1)[c]1ccccc1 | 0.0888 µM (active)
O=C(O)C(F)(F)C(F)(F)C(F)(F)C(F)(F)C(F)(F)C(F)(F)C(F)(F)F | 30 µM (active)
CCCCOCN(C(=O)CCl)c1c(CC)cccc1CC | 38.5 µM (active)
